Source: PubChem BioAssay
This is a sample that favours compounds with a hit; in the whole collection about 7.8% have one here.
VACV Venus inh: inhibitors of vaccinia virus (Venus reporter). actives 0.46% (n = 330,000). Potency, µM (top dose mostly 36.5 µM), for the others: at the highest dose activity change, negative = inhibition, most hits filed as inhibitors. Vaccinia virus Venus reporter expression, fluorescence; calls by dose curve; tested in A549 cells; also: potency is read from the fitted curve at half-maximal effect; nearly all actives have a fitted effect of over 30% in size
Lassa entry inh: Lassa virus entry inhibition | actives 1.2% (n = 300,000) | Lassa virus pseudotype entry inhibition, cell reporter | Potency, µM (doses to about 37.9 µM), for the others: at the top dose activity change, negative = inhibition, hits mostly inhibitors; calls by dose curve; tested in HEK293 cells; also: potency is read from the fitted curve at half-maximal effect; nearly all actives have a fitted effect of over 50% in size
HCV inh: inhibitors of hepatitis C virus infection; Huh7.5.1 HCVcc-Cre infection, luciferase reporter, 44 h; Potency, µM (highest dose often 41.8 µM), inactives show top-dose activity change, negative = inhibition, most hits filed as inhibitors; actives 3.4% (n = 340,000); active = well fitted inhibition curve with a large enough effect; inconclusive = small, poorly fitted or top-dose-only effect, or another doubt; inactive = no such curve, though single readings can be large or run the other way; also: potency is read from the fitted curve at half-maximal effect
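Whole-lifecycle infectious HCVcc-Cre system; cells 1,000/well, compound then virus (~0.5 moi) added 4 h after plating, 44 h culture. Luciferase read 15 sec following 15 min substrate incubation, room temp.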
Marburg entry inh: blocks Marburg virus binding to or entry into cells; Potency, µM (doses to about 37.8 µM), for the others: at the highest dose activity change, negative = inhibition, most hits filed as inhibitors; actives 1.8% (n = 300,000); Marburg virus pseudotyped entry inhibition, cell reporter; calls by dose curve; tested in HEK293 cells; also: potency is read from the fitted curve at half-maximal effect
Vaccinia mCherry: inhibitors of vaccinia virus infection (mCherry reporter signal) | Potency, µM (series often up to 36.5 µM), inactives show at the top dose activity change, negative = inhibition, most hits filed as inhibitors | AID 720579 | actives 0.63% (n = 310,000) | Vaccinia virus mCherry reporter infection, fluorescence; calls by dose curve; tested in A549 cells; also: potency is read from the fitted curve at half-maximal effect; nearly all actives have a fitted effect of over 35% in size
HCMV inh: blocks human cytomegalovirus replication; actives 4.5% (n = 410,000); AID 1259415; activity change, negative = inhibition, % at 57.5 µM; HFF cells, HCMV-luciferase reporter, 72 h; active compounds read low; in the data active = activity change below about -60%; inconclusive = no clear call, values can overlap the other calls; inactive = above about -39%
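Steps: HFFs plated, 16 h 37C; compounds added; HCMV-luciferase added to MOI 1 PFU/cell; 72 h 37C; OneGlo reagent, 5 min room temperature; luminescence read, normalized to controls.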
Numbers without * were called inactive; ! = not active in a repeat; [ ] = remark or other dose. % is scaled to controls: 0 for no effect and ±100 for the full control effect.

How did CCC(=O)NC(c1ccccc1Cl)c1c(O)ccc2ccccc12 (stereo not given) do in these assays?
VACV Venus inh: -16.1%; Lassa entry inh: -13.7%; HCV inh: -0.8%; Marburg entry inh: inconclusive; Vaccinia mCherry: -2.3%; HCMV inh: inconclusive

What do the screens show for `Cc1ccc(C(=O)c2oc3ccccc3c2NC(=O)C(C)Oc2ccccc2Cl)cc1` (stereo not given)?
VACV Venus inh: 5.2%; Lassa entry inh: -0.9%[46.1 µM]; Marburg entry inh: 11.8%[46.1 µM]; Vaccinia mCherry: 0.4%; HCMV inh: -23.7

Results for CN(C)CCCN(C(=O)c1cc(-c2cccs2)nc2ccccc12)c1nc2c(F)cccc2s1 ?
VACV Venus inh: -28.0%; Lassa entry inh: inconclusive; HCV inh: 12.3%; Marburg entry inh: 11.2µM*; Vaccinia mCherry: inconclusive; HCMV inh: -8.5

What do the screens show for `O=C(CCn1c(=O)c2sccc2n(Cc2ccccc2F)c1=O)NCc1ccc2c(c1)OCO2`?
VACV Venus inh: -18.9%; Lassa entry inh: 5.5%[46.1 µM]; Marburg entry inh: 2.9%[46.1 µM]; Vaccinia mCherry: -21.1%; HCMV inh: -7.7

What do the screens show for `COc1ccc(C(CCNCc2ccc(N(C)C)cc2)C(C)C)cc1` (stereo not given)?
HCV inh: inconclusive; HCMV inh: -75.5*

What do the screens show for `N#C/C(=C\C=C\c1ccccc1[N+](=O)[O-])c1nc(-c2ccc3c(c2)OCO3)cs1`?
VACV Venus inh: 4.3%; Lassa entry inh: -0.8%; HCV inh: 11.2µM*; Marburg entry inh: -6.5%; Vaccinia mCherry: -9.7%; HCMV inh: 4.4

What do the screens show for `Cc1ccc(C)c(NC(=O)CN(C)C(=O)[C@@H](NC(N)=O)C(C)C)c1`?
VACV Venus inh: -23.1%; Lassa entry inh: -1.7%[46.1 µM]; HCV inh: 3.5%; Marburg entry inh: -2.8%[46.1 µM]; Vaccinia mCherry: inactive; HCMV inh: 4.4

Results for CCc1ccccc1NC(=O)C(CC)Sc1nc2cc3c(cc2c(=O)n1Cc1ccco1)OCO3 (stereo not given) ?
Lassa entry inh: inconclusive; HCV inh: inconclusive; Marburg entry inh: inconclusive; HCMV inh: -94.1*

Results for Cc1cccc(C(=O)N2CCC(=O)N([C@H](COCc3ccccc3)Cc3ccccc3)CC2)c1 ?
VACV Venus inh: -6.5%; Vaccinia mCherry: 15.1%; HCMV inh: -4.7

How did C=CCN=C1NN=C(c2ccc3c(c2)OCCO3)CS1 do in these assays?
VACV Venus inh: -16.0%; Lassa entry inh: 0.461µM*; HCV inh: -18.2%; Marburg entry inh: 0.92µM*; Vaccinia mCherry: inconclusive; HCMV inh: -32.7

What do the screens show for `Cc1ccc(-c2csc(NC(=O)C3CCN(S(=O)(=O)c4cccs4)CC3)n2)cc1`?
VACV Venus inh: -28.9%; Lassa entry inh: inconclusive; HCV inh: 10µM*; Marburg entry inh: inconclusive; Vaccinia mCherry: inconclusive; HCMV inh: -78.8*

How did CCOC(=O)c1cc2c(=O)n3ccccc3nc2n(CC2CCCO2)c1=NC(=O)c1ccc(F)cc1 (stereo not given) do in these assays?
VACV Venus inh: -1.7%; Lassa entry inh: 15.7%[46.1 µM]; Marburg entry inh: -24.5%[46.1 µM]; Vaccinia mCherry: 0.6%; HCMV inh: -7.6

What do the screens show for `CN(C)CCCN1C(=O)C(O)=C(C(=O)c2cc3ccccc3o2)[C@@H]1c1ccccc1`?
Marburg entry inh: 10.5%

Results for Cc1nc2ccc(S(=O)(=O)CCC(=O)Nc3ccc(Cl)cc3)cc2s1 ?
VACV Venus inh: -17.3%; Lassa entry inh: 5.8%[46.1 µM]; Vaccinia mCherry: -19.1%; HCMV inh: 7.9

What do the screens show for `CCN1CCN(C(=O)c2ccc3c(c2)N(Cc2cccc(Cl)c2)C(=O)c2ccccc2S3(=O)=O)CC1`?
VACV Venus inh: -13.1%; Lassa entry inh: inconclusive; Vaccinia mCherry: -8.7%; HCMV inh: -65.3*

What do the screens show for `Cc1ccc(OCC(=O)Nc2ccc(O)c(-c3nc4cc(C)c(C)cc4o3)c2)cc1`?
VACV Venus inh: -12.5%; Vaccinia mCherry: 16.9%

What do the screens show for `COc1ccc(/C=C2\CCCCC2=O)cc1`?
VACV Venus inh: 10.0%; Lassa entry inh: inconclusive; HCV inh: -11.4%; Marburg entry inh: -3.7%[46.1 µM]; Vaccinia mCherry: -6.7%; HCMV inh: 57.7

Results for N#CCCn1cc(/C=N/NC(N)=S)c(-c2ccc(Br)cc2)n1 ?
VACV Venus inh: inconclusive; Lassa entry inh: -1.8%[46.1 µM]; HCV inh: inconclusive; Marburg entry inh: inconclusive; Vaccinia mCherry: -29.2%; HCMV inh: -70.1*

How did COc1ccccc1-c1nnc(C2CCN(C(=O)c3ccccc3C)CC2)o1 do in these assays?
VACV Venus inh: -14.7%; Lassa entry inh: 2.3%[46.1 µM]; Marburg entry inh: inconclusive; Vaccinia mCherry: -14.2%; HCMV inh: -10.5

What do the screens show for `c1ccc(CN2CCC3(CC2)Nc2ccccc2CO3)cc1`?
Lassa entry inh: -1.3%; HCV inh: -3.3%; Marburg entry inh: -19.3%; HCMV inh: -0.2

How did CCOc1ccc(N(CC(=O)Nc2ccc(OC)cc2)S(=O)(=O)c2ccc(Cl)cc2)cc1 do in these assays?
VACV Venus inh: 4.5%; Lassa entry inh: -11.6%[46.1 µM]; Vaccinia mCherry: -11.5%; HCMV inh: 3.8

How did Cc1ccccc1-c1cc(C(=O)Nc2sc(C(=O)OC(C)C)c(C)c2C#N)c2ccccc2n1 do in these assays?
Lassa entry inh: inconclusive; HCV inh: 12.6µM*; Marburg entry inh: 11.6µM*; HCMV inh: -101.0*

How did CS(=O)(=O)c1ccc(C(=O)OCC(=O)N2CCOCC2)cc1[N+](=O)[O-] do in these assays?
HCMV inh: -79.5*

How did O=C(NCC(c1ccco1)N1CCCCC1)c1ccc(COc2ccc(Cl)cc2)cc1 (stereo not given) do in these assays?
VACV Venus inh: -14.6%; Lassa entry inh: 10µM*; HCV inh: inconclusive; Marburg entry inh: inconclusive; Vaccinia mCherry: inconclusive; HCMV inh: -32.6

What do the screens show for `S=C(Nc1ccc(Cl)cc1Cl)NC1CCN(Cc2ccccc2)CC1`?
VACV Venus inh: inconclusive; Lassa entry inh: inconclusive; HCV inh: inconclusive; Marburg entry inh: inconclusive; Vaccinia mCherry: -9.3%; HCMV inh: inconclusive

How did COC(=O)[C@@]1(Sc2ccc(OC)cc2)CC(=O)N(c2ccc(OC(C)C)cc2CO)[C@@H]1c1ccc(OC(C)C)c(OC)c1 do in these assays?
HCMV inh: 18.5

How did CCCCN1C2=C(C(=O)CCC2)C(c2ccc(Cl)c(Cl)c2)C2=C1c1ccccc1C2=O (stereo not given) do in these assays?
Lassa entry inh: 2.31µM*; HCV inh: inconclusive; Marburg entry inh: inconclusive; HCMV inh: 5.7

Results for Cc1c(-c2cccc(NC(=O)c3ccc(F)c(F)c3)c2)nc2ncccn12 ?
VACV Venus inh: -12.2%; Lassa entry inh: 13.8%[46.1 µM]; Vaccinia mCherry: -15.7%; HCMV inh: -10.7

What do the screens show for `Cc1ccc(-c2nc3ccc(Br)cn3c2Cc2cccc(F)c2)cc1`?
VACV Venus inh: -4.6%; Vaccinia mCherry: 12.3%; HCMV inh: -2.2

Results for C[C@@H]1CN(Cc2ccc3c(c2)CN(Cc2nc(-c4ccccc4)cs2)CCO3)C[C@H](C)O1 ?
VACV Venus inh: -24.7%; Vaccinia mCherry: -22.5%

What do the screens show for `CCNC(=O)C1(C)CCN(C(=O)c2ccccc2F)C1` (stereo not given)?
VACV Venus inh: -2.5%; Vaccinia mCherry: 8.7%; HCMV inh: -98.5*

What do the screens show for `COc1cccc(C(=O)NC(=S)N2CCN(c3ccc(C(F)(F)F)cc3[N+](=O)[O-])CC2)c1`?
VACV Venus inh: -19.3%; Lassa entry inh: -14.7%; HCV inh: inconclusive; Marburg entry inh: 7.2%; Vaccinia mCherry: -20.9%; HCMV inh: -61.9*

What do the screens show for `CCn1cc(C(=O)NCc2ccc3c(c2)OCO3)c(=O)c2cc(F)c(N3CCN(C(=O)c4ccco4)CC3)cc21`?
VACV Venus inh: 12.6µM*; Lassa entry inh: inconclusive; HCV inh: inconclusive; Marburg entry inh: inconclusive; Vaccinia mCherry: 11.2µM*; HCMV inh: -73.0*
